According to PubChem BioAssay (Tox21):
Inconclusive results are not listed. The source made the active and inactive calls. Unless noted, calls come from the whole dose curve; as a rule, active = well fitted curve in the direction sought with a large enough effect in the repeat runs; inconclusive = weak or mixed curves; inactive = no such curve, though single readings can be large; an effect the other way counts as inactive or inconclusive.

Experiments:
[1] = qHTS assay to identify small molecule antagonists of the estrogen related receptor (ERR) signaling pathway from Tox21 library - cell viability counter screen (AID 1224834); note: nearly all actives have a fitted effect of over 30% in size
How it was run: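 ERR cells, 2,000/well; 6 h settle at 37 C/5% CO2; pin-tool compound transfer in DMSO; 17.5 h at 37 C; CellTiter-Fluor, 30 min; fluorescence intensity.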

[2] = biological target: Luciferin 4-monooxygenase (Photinus pyralis) (UniProt P08659); assay: qHTS assay to identify small molecule inhibitors of firefly luciferase (AID 1224835); note: series mostly up to about 120 µM; nearly all actives have a fitted effect of over 25% in size
How it was run: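 Biochemical qHTS: compounds run as interplate titrations against purified firefly enzyme, with D-luciferin and ATP each at its KM concentration. Light output recorded by CCD imaging.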

[3] = qHTS assay to identify small molecule agonists of the constitutive androstane receptor (CAR) signaling pathway - cell viability counter screen (AID 1224836); note: series mostly up to about 92 µM; nearly all actives have a fitted effect of over 45% in size
How it was run: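 Double-stable HepG2 hepatoma cells (hCAR plus CYP2B6-2.2kb) are treated for 23 h at 37 C with test compounds in 15-point concentration series. PK11195 at 0.75 uM final is co-added. Cell viability is quantified by CellTiter-Fluor.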

[4] = qHTS assay to identify small molecule antagonists of the constitutive androstane receptor (CAR) signaling pathway - cell viability counter screen (AID 1224837); note: series mostly up to about 92 µM; nearly all actives have a fitted effect of over 45% in size
How it was run: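 Viability was measured with CellTiter-Fluor in a HepG2 line carrying stably transfected hCAR and a CYP2B6-2.2kb construct. Cells were exposed for 23 hr at 37 C to 15 compound concentrations with 50 nM CITCO as agonist.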

[5] = qHTS assay to identify small molecule antagonists of the estrogen related receptor signaling pathway with the pleiotropic PPARgamma coactivator (PGC) from Tox21 10K library - cell viability counter screen (AID 1224840; active = well fitted cell-killing curve with a large enough effect in the repeat runs, not every such curve was filed as active; note: nearly all actives have a fitted effect of over 40% in size)
How it was run: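 Multiplexed viability counter screen in the PGC/ERR cell line: cells treated with DMSO-dissolved compounds for 17.5 hours at 37 C, then viability measured as CellTiter-Fluor fluorescence.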

[6] = biological target: Nuclear receptor subfamily 1 group I member 3 (Homo sapiens) (UniProt Q14994); assay: qHTS assay to identify small molecule agonists of the constitutive androstane receptor (CAR) signaling pathway (AID 1224839); note: nearly all actives have a fitted effect of over 15% in size; note: potency is the fitted concentration of half-maximal effect; for activation: series mostly up to about 92 µM
How it was run: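 Readout: firefly luciferase luminescence via ONE-Glo. System: HepG2 double-stable for hCAR and CYP2B6-2.2kb. Conditions: 15-point compound titration, PK11195 at 0.75 uM final, 24 h incubation.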

[7] = qHTS assay to identify small molecule antagonists of the estrogen related receptor signaling pathway with the pleiotropic PPARgamma coactivator (PGC) from Tox21 10K library (AID 1224841; call rule not given here; note: actives are mostly falling curves and most rising ones were filed inactive; nearly all actives have a fitted effect of over 50% in size; note: potency is the fitted concentration of half-maximal effect; for activity, negative = inhibition: series mostly up to about 92 µM)
How it was run: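 Steps: plate 2,000 PGC/ERR cells per well; incubate 6 h at 37 C with 5% CO2; transfer compounds from DMSO stocks by pin tool; incubate 18 h at 37 C; add One-Glo; measure luminescence 30 min later.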

[8] = qHTS assay to identify small molecule agonists of the estrogen related receptor signaling pathway with the pleiotropic PPARgamma coactivator (PGC) from Tox21 10K library (AID 1224842); note: nearly all actives have a fitted effect of over 15% in size
How it was run: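 PGC/ERR reporter cell line, 2,000 cells per well, incubated 6 h at 37 C before 23 nL compound in DMSO was added. After 18 h at 37 C, One-Glo luminescence read following 30 min at room temperature.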

[9] = biological target: Nuclear receptor subfamily 1 group I member 3 (Homo sapiens) (UniProt Q14994); assay: qHTS assay to identify small molecule antagonists of the constitutive androstane receptor (CAR) signaling pathway (AID 1224838);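 note: HepG2 cells stably expressing hCAR with CYP2B6 luciferase reporter stimulated by CITCO; nearly all actives have a fitted effect of over 40% in size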; note: potency is the fitted concentration of half-maximal effect
How it was run: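 Antagonist mode used CITCO at a final 50 nM to activate CAR in human hepatoma HepG2 cells carrying stable hCAR and a 2.2 kb CYP2B6 promoter-luciferase construct. Compounds were tested at 15 concentrations over 24 h, with luminescence as the end point.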
% is set by controls: 0 for no effect and ±100 for the full control effect.

Chain of Luciferin 4-monooxygenase (Photinus pyralis) (P08659 whole entry, looked up): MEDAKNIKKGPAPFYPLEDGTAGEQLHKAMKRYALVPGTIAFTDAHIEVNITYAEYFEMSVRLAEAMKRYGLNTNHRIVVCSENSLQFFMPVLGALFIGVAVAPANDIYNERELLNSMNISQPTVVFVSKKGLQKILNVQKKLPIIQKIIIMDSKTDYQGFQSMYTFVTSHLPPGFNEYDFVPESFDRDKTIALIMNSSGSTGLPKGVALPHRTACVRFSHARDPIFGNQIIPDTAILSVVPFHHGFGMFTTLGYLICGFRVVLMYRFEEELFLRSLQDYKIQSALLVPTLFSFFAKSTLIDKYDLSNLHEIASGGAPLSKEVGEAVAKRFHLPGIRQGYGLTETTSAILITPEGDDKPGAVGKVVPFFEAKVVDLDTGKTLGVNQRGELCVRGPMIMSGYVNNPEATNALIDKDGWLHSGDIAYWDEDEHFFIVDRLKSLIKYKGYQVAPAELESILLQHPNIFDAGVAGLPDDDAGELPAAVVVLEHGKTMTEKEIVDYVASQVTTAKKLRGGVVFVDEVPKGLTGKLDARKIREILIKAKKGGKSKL
Chain of Nuclear receptor subfamily 1 group I member 3 (Homo sapiens) (Q14994 whole entry, looked up): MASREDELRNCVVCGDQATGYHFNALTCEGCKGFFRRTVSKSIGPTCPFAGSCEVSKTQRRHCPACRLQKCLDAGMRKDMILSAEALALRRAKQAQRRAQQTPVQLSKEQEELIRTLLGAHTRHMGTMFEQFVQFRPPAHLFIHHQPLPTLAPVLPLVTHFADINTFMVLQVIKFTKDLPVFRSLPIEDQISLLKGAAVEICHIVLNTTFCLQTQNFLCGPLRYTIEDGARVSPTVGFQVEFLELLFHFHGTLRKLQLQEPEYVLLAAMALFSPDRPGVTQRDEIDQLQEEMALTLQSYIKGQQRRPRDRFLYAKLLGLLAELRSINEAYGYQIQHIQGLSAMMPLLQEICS

CC(C)(C)CC(C)(C)N
inactive: Potency [1] | Potency [2] | outcome [3] | outcome [4] | outcome [5]

CCc1cc(S(=O)(=O)O)c2cc(C(C)C)cccc1-2
inactive: Potency [1] | Potency [2] | outcome [3] | outcome [4] | outcome [5]

COc1nc(C)nc(N)n1
inactive: Potency [1] | Potency [2] | outcome [3] | outcome [4] | outcome [5]

C=CCSCC1Nc2cc(Cl)c(S(N)(=O)=O)cc2S(=O)(=O)N1 (configuration not stated)
inactive: Potency [1] | Potency [2] | outcome [3] | outcome [4] | outcome [5]

CCCCCCCCCCCCCCCCCC(=O)OCCCCCCCCCCCCCC(C)C
inactive: Potency [1] | Potency [2] | outcome [3] | outcome [4] | outcome [5]

O=C(O)/C=C/c1ccc(Cn2ccnc2)cc1
inactive: Potency [1] | Potency [2] | outcome [3] | outcome [4] | outcome [5]

C=CC(=O)OCCCCCC
inactive: Potency [1] | Potency [2] | outcome [3] | outcome [4] | outcome [5]

COc1cc(C(=O)N2CCOCC2)cc(OC)c1OC
inactive: Potency [1] | Potency [2] | outcome [3] | outcome [4] | outcome [5]

Nc1cc(N)cc(C(=O)O)c1
inactive: Potency [1] | Potency [2] | outcome [3] | outcome [4] | outcome [5]

CC1(C)OC(=O)Nc2ccc(Br)cc21
inactive: Potency [1] | Potency [2] | outcome [3] | outcome [4] | Potency [6] | outcome [5]

N[C@@H](CS)C(=O)O
inactive: Potency [1] | Potency [2] | outcome [3] | outcome [4] | outcome [5]

O=C(O)c1ccc[n+]([O-])c1
inactive: Potency [1] | Potency [2] | outcome [3] | outcome [4] | outcome [5]

C=CCOc1nc(OCC=C)nc(OCC=C)n1
inactive: Potency [1] | Potency [2] | outcome [3] | outcome [4] | outcome [5]

Nc1nc(F)nc2c1ncn2[C@@H]1O[C@H](CO)[C@@H](O)[C@@H]1O
inactive: Potency [1] | Potency [2] | outcome [3] | outcome [4] | Potency [6] | outcome [5]

C=C(C)C(=O)NCCCN(C)C
inactive: Potency [1] | Potency [2] | outcome [3] | outcome [4] | outcome [5]

O=C(O)c1ccccc1-c1ccc(C(F)(F)F)cc1
inactive: Potency [1] | Potency [2] | outcome [3] | outcome [4] | outcome [5]

CCCCCCC(CCCCCCCCCCC(=O)OCC(COC(C)=O)OC(C)=O)OC(C)=O (configuration not stated)
inactive: Potency [1] | Potency [2] | outcome [3] | outcome [4] | outcome [5]

NC(CS)C(=O)O (configuration not stated)
inactive: Potency [1] | Potency [2] | outcome [3] | outcome [4] | outcome [5]

O=C(O)C1CCC1
inactive: Potency [1] | Potency [2] | outcome [3] | outcome [4] | outcome [5]

OCC(O)[C@@H](O)[C@H](O)[C@H](O)CO[C@H]1O[C@H](CO)[C@@H](O)[C@H](O)[C@H]1O (some centres not stated)
inactive: Potency [1] | Potency [2] | outcome [3] | outcome [4] | outcome [5]

CC(C)=CCC/C(C)=C/C(=O)O
inactive: Potency [1] | Potency [2] | outcome [3] | outcome [4] | outcome [5]

NC(=O)c1c(Cl)cccc1Cl
inactive: Potency [1] | Potency [2] | outcome [3] | outcome [4] | Potency [6] | outcome [5] | Potency [7] | Potency [8]

Oc1cc(O)c2c(c1)O[C@H](c1ccc(O)c(O)c1)[C@H](O)C2
inactive: Potency [1] | Potency [2] | outcome [3] | outcome [4] | outcome [5]

CC(C)(O)C(=O)c1ccc(OCCO)cc1
inactive: Potency [1] | Potency [2] | outcome [3] | outcome [4] | outcome [5]

Cc1cc(C)c(NC(=O)CN(CC(=O)O)CC(=O)O)c(C)c1Br
inactive: Potency [1] | Potency [2] | outcome [3] | outcome [4] | outcome [5]

COc1ccc(NC(C)=O)cc1
inactive: Potency [1] | Potency [2] | outcome [3] | outcome [4] | outcome [5]

OC/C=C/c1ccccc1
inactive: Potency [1] | Potency [2] | outcome [3] | outcome [4] | outcome [5]

Cc1cc(C)cc(OCC2CNC(=O)O2)c1 (configuration not stated)
inactive: Potency [1] | Potency [2] | outcome [3] | outcome [4] | outcome [5]

CSc1ccc(C=O)cc1
inactive: Potency [1] | Potency [2] | outcome [3] | outcome [4] | outcome [5]

C=CCn1c(=O)n([C@@H]2O[C@H](CO)[C@@H](O)[C@H]2O)c2nc(N)[nH]c(=O)c21
inactive: Potency [1] | Potency [2] | outcome [3] | outcome [4] | outcome [5]

c1ccc2cnncc2c1
inactive: Potency [1] | Potency [2] | outcome [3] | outcome [4] | outcome [5] | Potency [8]
active: Potency [7] 27.4 µM

CN(C)N=Nc1ccccc1
inactive: Potency [1] | Potency [2] | outcome [3] | outcome [4] | outcome [5] | Potency [7] | Potency [8]

Nc1[nH]c(=O)ncc1F
inactive: Potency [1] | Potency [2] | outcome [3] | outcome [4] | outcome [5] | Potency [8]

NCCNC(=O)c1ccc(Cl)cn1
inactive: Potency [1] | Potency [2] | outcome [3] | outcome [4] | outcome [5] | Potency [8]

Fc1ccccc1-c1ccccc1
inactive: Potency [1] | Potency [2] | outcome [4] | Potency [9] | Potency [6] | outcome [5]

NC(=S)Nc1cccc2ccccc12
inactive: viability change, negative = cytotoxic [1] 1.64% [at 8.39 µM] | activity change, negative = inhibition [2] 2.89% [at 10.5 µM] | activity change, negative = cytotoxicity [4] -0.426% [at 8.39 µM] | activity, negative = inhibition [9] 3.74% [at 8.39 µM] | activation [6] 2.72% [at 8.39 µM] | viability change, negative = cytotoxic [5] 3.04% [at 8.39 µM]

CC/C=C\CCCCO
inactive: Potency [1] | Potency [2] | outcome [3] | outcome [4] | outcome [5]

OCc1ccccn1
inactive: Potency [1] | Potency [2] | outcome [3] | outcome [4] | outcome [5] | Potency [7] | Potency [8]

Nc1nc2c(ncn2CCC(CO)CO)c(=O)[nH]1
inactive: Potency [1] | Potency [2] | outcome [3] | outcome [4] | outcome [5] | Potency [8]

Nc1ncnc2c1ncn2Cc1c(F)cccc1Cl
inactive: Potency [1] | Potency [2] | outcome [3] | outcome [4] | outcome [5] | Potency [8]

N#CCN(CC#N)CCN(CC#N)CC#N
inactive: Potency [1] | Potency [2] | outcome [4] | Potency [9] | Potency [6] | outcome [5]

NC(=O)c1ncn([C@@H]2O[C@H](CO)[C@@H](O)[C@H]2O)c1N
inactive: Potency [1] | Potency [2] | outcome [4] | Potency [9] | Potency [6] | outcome [5]

CC(O)CN(CCCN(C)C)CCCN(C)C (configuration not stated)
inactive: Potency [1] | Potency [2] | outcome [4] | Potency [9] | Potency [6] | outcome [5]

COc1cc(O)cc(O)c1
inactive: Potency [1] | Potency [2] | outcome [4] | Potency [9] | Potency [6] | outcome [5]

CN(C)CCn1nnnc1SCC1=C(C(=O)O)N2C(=O)[C@@H](NC(=O)Cc3csc(N)n3)[C@H]2SC1
inactive: Potency [1] | Potency [2] | outcome [4] | Potency [9] | Potency [6] | outcome [5]

CSc1nc(NC2CC2)nc(NC(C)(C)C)n1
inactive: Potency [1] | Potency [2] | outcome [4] | Potency [9]
active: Potency [6] 17.2 µM

CCCCCOC(=O)Nc1nc(=O)n([C@@H]2O[C@H](C)[C@@H](O)[C@H]2O)cc1F
inactive: Potency [1] | Potency [2] | outcome [4] | Potency [9] | Potency [6] | outcome [5]

OC1OC[C@@H](O)[C@H](O)[C@H]1O (some centres not stated)
inactive: Potency [1] | Potency [2] | outcome [4] | Potency [9] | Potency [6] | outcome [5]

COc1cccc(Br)c1
inactive: Potency [1] | Potency [2] | outcome [3] | outcome [4] | outcome [5] | Potency [7] | Potency [8]

CC(CCO)CCCC(C)(C)O (configuration not stated)
inactive: Potency [1] | Potency [2] | outcome [4] | Potency [6] | outcome [5]
active: Potency [9] 27.3 µM

COC(C(=O)O)c1ccccc1 (configuration not stated)
inactive: Potency [1] | Potency [2] | outcome [4] | Potency [9] | Potency [6] | outcome [5]

CC(C)CCCC(C)NCCC(C)C (configuration not stated)
inactive: Potency [1] | Potency [2] | outcome [3] | outcome [4] | outcome [5] | Potency [8]

CCN(CC)S(=O)(=O)c1ccc(C(=O)O)cc1
inactive: Potency [1] | Potency [2] | outcome [4] | Potency [9] | Potency [6] | outcome [5]

NS(=O)(=O)c1cc2c(cc1Cl)NC(CSCc1ccccc1)=NS2(=O)=O
inactive: Potency [1] | Potency [2] | outcome [4] | Potency [9] | Potency [6] | outcome [5]

Nc1ccn(C2CO[C@H](CO)O2)c(=O)n1 (some centres not stated)
inactive: Potency [1] | Potency [2] | outcome [3] | outcome [4] | outcome [5] | Potency [8]
